A short description of assay [1]: NCI Yeast Anticancer Drug Screen. Data for the rad50 strain (AID 155).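 Also: 0% = growth of vehicle-only cultures of the same strain.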 The note with it: S. cerevisiae rad50 strain growth inhibition, active compounds read high. The procedure, abridged: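 Readout: growth inhibition relative to vehicle-treated cultures. Compound exposure was carried out in a genetically defined yeast strain deficient in DNA damage repair.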
Assay [2] in a line: NCI Yeast Anticancer Drug Screen. Data for the mec2-1 strain (AID 157). The note with it: S. cerevisiae mec2-1 strain, active compounds read high. The procedure, abridged:
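Test agents were screened against the mec2-1 yeast strain, with defined DNA repair or cell cycle alteration. Growth was scored as inhibition against vehicle-only controls.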

Assay [3] is described as follows: NCI Yeast Anticancer Drug Screen. Data for the sgs1 mgt1 strain (AID 161).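 Also: 0% = growth of cultures given vehicle only.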 To be noted: S. cerevisiae sgs1 mgt1 strain, active compounds read high. Summed up: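 Genetically altered yeast, compound exposure, growth inhibition relative to vehicle.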
Assay [4] in a line: NCI Yeast Anticancer Drug Screen. Data for the cln2 rad14 strain (AID 165).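 Also: 0% = growth equal to vehicle treated cultures.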 The note with it: S. cerevisiae cln2 rad14 strain, active compounds read high. Summed up: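 Growth of compound-exposed yeast (cln2 rad14 genotype) measured and expressed as inhibition relative to vehicle.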
The nature of assay [5]: NCI Yeast Anticancer Drug Screen. Data for the bub3 strain (AID 167). The note with it: S. cerevisiae bub3 mutant strain, active compounds read high. The procedure, abridged: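 Readout: yeast growth inhibition, expressed relative to vehicle-only wells. The test organism is a mutant strain from a panel with lesions in DNA repair or checkpoint genes.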
Assay [6] is described as follows: NCI Yeast Anticancer Drug Screen. Data for the mlh1 rad18 strain (AID 175). The note with it: S. cerevisiae mlh1 rad18 strain growth inhibition, active compounds read high. Summed up: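 In this whole-cell yeast screen, a strain with altered DNA damage repair is challenged with compound, and its growth is measured against matched vehicle-treated controls.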
Setting [7] is: at 5.0 µM (retest, dose inferred, filed as 0.5).
Where [8] appears, read: at 50.0 µM (retest, dose inferred, filed as 5.0).

The structures appear in SMILES notation. About 79,000 compounds went through this panel and 15% of them were active in at least one assay; those are over-represented in the sample as a whole. Unmarked numbers belong to inactive results. Calls of active or inactive are those of the source. Rule as the data show it: active = growth inhibition above about 70%; inactive = the rest.

On to `NS(=O)(=O)CCl.[Hg]`, for which the growth inhibition in assay [1] (setting [7]) was 13%; in assay [1] (setting [8]), 99% (active); in assay [2] (setting [7]) it was 17%; in assay [2] (setting [8]) it was 100% (active); in assay [3] (setting [7]) it was 15%; in assay [3] (setting [8]), 100% (active). The growth inhibition was 3% in assay [4] (setting [7]); 98% (active) in assay [4] (setting [8]); 2% in assay [5] (setting [7]); 99% (active) in assay [5] (setting [8]); -16% in assay [6] (setting [7]); 93% (active) in assay [6] (setting [8]).
As to `COc1ccc(/C=C/[N+](=O)[O-])cc1`, the growth inhibition in assay [1] (setting [7]) is 71% (active); in assay [1] (setting [8]) it was 99% (active); in assay [2] (setting [7]) it was 27%; in assay [2] (setting [8]), 100% (active); in assay [3] (setting [7]), 65%; in assay [3] (setting [8]), 100% (active). The growth inhibition in assay [4] (setting [7]) is 11%; in assay [4] (setting [8]), 99% (active); in assay [5] (setting [7]), 14%; in assay [5] (setting [8]) it was 99% (active); in assay [6] (setting [7]), -11%; in assay [6] (setting [8]), 99% (active).
As for `Cc1nnc2n1-c1ccc(Cl)cc1C(c1ccccc1)=[N+]([O-])C2`, the growth inhibition in assay [1] (setting [7]) is 4%; in assay [1] (setting [8]), 0%; in assay [1] (at 50.0 µM), -16.8%; in assay [3] (setting [7]), 1%; in assay [3] (setting [8]), 3%; in assay [3] (at 50.0 µM), 3.05%. Besides, the growth inhibition in assay [4] (setting [7]) is 1%; in assay [4] (setting [8]), 12%; in assay [4] (at 50.0 µM), 64.7%; in assay [5] (setting [7]), -1%; in assay [5] (setting [8]), -1%; in assay [5] (at 50.0 µM), 7.45%. Further, the figures for the growth inhibition in assay [6] (setting [7]), in assay [6] (setting [8]) and in assay [6] (at 50.0 µM) were -3%, -4% and -6.2%, respectively.
On to `CCCC1CC[N-]CC1.CCCC1CC[N-]CC1.N#C[S-].N#C[S-].[Cd]`, for which the growth inhibition in assay [1] (setting [7]) is 31%; in assay [1] (setting [8]) it was 86% (active); in assay [2] (setting [7]) it was 10%; in assay [2] (setting [8]), 59%; in assay [3] (setting [7]), 10%; in assay [3] (setting [8]), 76% (active). Also, the growth inhibition in assay [4] (setting [7]) was 9%; in assay [4] (setting [8]), 65%; in assay [5] (setting [7]), 8%; in assay [5] (setting [8]), 56%; in assay [6] (setting [7]), -14%; in assay [6] (setting [8]) it was 46%.
On to `O=C(CBr)OCCBr`, for which the growth inhibition in assay [1] (setting [7]) was 59%; in assay [1] (setting [8]), 99% (active); in assay [2] (setting [7]) it was 33%; in assay [2] (setting [8]), 99% (active); in assay [3] (setting [7]), 73% (active); in assay [3] (setting [8]) it was 100% (active). Besides, the growth inhibition in assay [4] (setting [7]) was 25%; in assay [4] (setting [8]) it was 98% (active); in assay [5] (setting [7]), 56%; in assay [5] (setting [8]), 99% (active); in assay [6] (setting [7]), 29%; in assay [6] (setting [8]) it was 98% (active).
In the case of `CCCCSc1ccc(C(SCCN(CC)CC)c2ccccc2)cc1` (stereo unspecified), the growth inhibition in assay [1] (setting [7]) was 12%; in assay [1] (setting [8]), 99% (active); in assay [1] (at 50.0 µM) it was 99.8% (active); in assay [3] (setting [7]), 45%; in assay [3] (setting [8]), 100% (active); in assay [3] (at 50.0 µM), 99.8% (active). The growth inhibition in assay [4] (setting [7]) was 32%; in assay [4] (setting [8]) it was 99% (active); in assay [4] (at 50.0 µM), 99.8% (active); in assay [5] (setting [7]) it was 36%; in assay [5] (setting [8]), 99% (active); in assay [5] (at 50.0 µM) it was 99.7% (active). For the same compound, the growth inhibition was 27% in assay [6] (setting [7]), 99% (active) in assay [6] (setting [8]) and 99.7% (active) in assay [6] (at 50.0 µM).
With `[Cl][Sn]([c]1ccccc1)([c]1ccccc1)[c]1ccccc1`, the growth inhibition was 99% (active) in assay [1] (setting [7]); 98% (active) in assay [1] (setting [8]); 99% (active) in assay [2] (setting [7]); 99% (active) in assay [2] (setting [8]); 100% (active) in assay [3] (setting [7]); 99% (active) in assay [3] (setting [8]). In addition, the growth inhibition is 99% (active) in assay [4] (setting [7]); 99% (active) in assay [4] (setting [8]); 100% (active) in assay [5] (setting [7]); 99% (active) in assay [5] (setting [8]); 99% (active) in assay [6] (setting [7]); 98% (active) in assay [6] (setting [8]).
On to `O=C([O][Hg][CH2]C1COC([CH2][Hg][O]C(=O)c2ccccc2)CO1)c1ccccc1` (stereo unspecified), for which the growth inhibition in assay [1] (setting [7]) is 98% (active); in assay [1] (setting [8]), 98% (active); in assay [2] (setting [7]), 99% (active); in assay [2] (setting [8]) it was 99% (active); in assay [3] (setting [7]) it was 99% (active); in assay [3] (setting [8]), 99% (active). Moreover, the growth inhibition in assay [3] (at 50.0 µM) is 89.5% (active); in assay [4] (setting [7]) it was 97% (active); in assay [4] (setting [8]) it was 98% (active); in assay [4] (at 50.0 µM), 90.6% (active); in assay [5] (setting [7]) it was 100% (active); in assay [5] (setting [8]), 99% (active). For the same compound, the results for the growth inhibition in assay [5] (at 50.0 µM), in assay [6] (setting [7]) and in assay [6] (setting [8]) were 89.7% (active), 98% (active) and 98% (active), respectively.
In the case of `C[C](=O)[Hg][O]c1ccc(N=Cc2ccccc2O)cc1`, the growth inhibition is 99% (active) in assay [1] (setting [7]); 99% (active) in assay [1] (setting [8]); 100% (active) in assay [2] (setting [7]); 100% (active) in assay [2] (setting [8]); 100% (active) in assay [3] (setting [7]); 100% (active) in assay [3] (setting [8]). For the same compound, the growth inhibition in assay [4] (setting [7]) was 99% (active); in assay [4] (setting [8]) it was 99% (active); in assay [5] (setting [7]), 100% (active); in assay [5] (setting [8]) it was 99% (active); in assay [6] (setting [7]) it was 99% (active); in assay [6] (setting [8]), 99% (active).
Take `O=C(CBr)OCC(O)CCl` (stereo unspecified): the growth inhibition in assay [1] (setting [7]) was 92% (active); in assay [1] (setting [8]), 99% (active); in assay [2] (setting [7]), 70% (active); in assay [2] (setting [8]), 100% (active); in assay [3] (setting [7]), 96% (active); in assay [3] (setting [8]), 100% (active). The growth inhibition is 49% in assay [4] (setting [7]); 99% (active) in assay [4] (setting [8]); 79% (active) in assay [5] (setting [7]); 100% (active) in assay [5] (setting [8]); 47% in assay [6] (setting [7]); 99% (active) in assay [6] (setting [8]).
Take `N#Cc1cc([N+](=O)[O-])c(Cl)c([N+](=O)[O-])c1`: the growth inhibition is 52% in assay [1] (setting [7]); 99% (active) in assay [1] (setting [8]); 91.5% (active) in assay [1] (at 50.0 µM); 100% (active) in assay [3] (setting [7]); 100% (active) in assay [3] (setting [8]); 93.8% (active) in assay [3] (at 50.0 µM). Further, the growth inhibition in assay [4] (setting [7]) is 67%; in assay [4] (setting [8]) it was 101% (active); in assay [4] (at 50.0 µM) it was 93.3% (active); in assay [5] (setting [7]), 101% (active); in assay [5] (setting [8]), 100% (active); in assay [5] (at 50.0 µM) it was 92.7% (active). Also, the growth inhibition in assay [6] (setting [7]) is 37%; in assay [6] (setting [8]), 100% (active); in assay [6] (at 50.0 µM) it was 92.2% (active).
As to `O=[N+]([O-])/C=C/c1cccc([N+](=O)[O-])c1`, the growth inhibition in assay [1] (setting [7]) was 98% (active); in assay [1] (setting [8]) it was 99% (active); in assay [2] (setting [7]), 99% (active); in assay [2] (setting [8]), 100% (active); in assay [3] (setting [7]) it was 100% (active); in assay [3] (setting [8]) it was 100% (active). Further, the growth inhibition was 35% in assay [4] (setting [7]); 99% (active) in assay [4] (setting [8]); 97% (active) in assay [5] (setting [7]); 100% (active) in assay [5] (setting [8]); -9% in assay [6] (setting [7]); 99% (active) in assay [6] (setting [8]).

These data come from PubChem BioAssay (NCI).
